The campaign covered roughly 86,000 compounds. About 1,200 (1.4%) were called active. This is one part of a sample in which actives are shown more often than they occur. Cut-off read from the data, not from the text of the source: active = activity above about 200%; inactive = the rest.

The target in this experiment is Estrogen receptor (Homo sapiens) (UniProt P03372). The experiment in a line: enhancers of ERα–SRC-1 coactivator binding, primary screen, biochemical, TR-FRET, ERα LBD, low estradiol (AID 639).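 Note: binding measured in presence of low estradiol as agonist stimulus; 0% = peptide alone without receptor and 100% = receptor with peptide.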 The note with it: TR-FRET ERalpha-LBD/SRC-Cy5 coactivator binding, 2 h; at 25.6 µM; hits give high values; 100 = basal binding, no effect.
Chain of Estrogen receptor (Homo sapiens) (P03372 whole entry, looked up, the tested form may be a part): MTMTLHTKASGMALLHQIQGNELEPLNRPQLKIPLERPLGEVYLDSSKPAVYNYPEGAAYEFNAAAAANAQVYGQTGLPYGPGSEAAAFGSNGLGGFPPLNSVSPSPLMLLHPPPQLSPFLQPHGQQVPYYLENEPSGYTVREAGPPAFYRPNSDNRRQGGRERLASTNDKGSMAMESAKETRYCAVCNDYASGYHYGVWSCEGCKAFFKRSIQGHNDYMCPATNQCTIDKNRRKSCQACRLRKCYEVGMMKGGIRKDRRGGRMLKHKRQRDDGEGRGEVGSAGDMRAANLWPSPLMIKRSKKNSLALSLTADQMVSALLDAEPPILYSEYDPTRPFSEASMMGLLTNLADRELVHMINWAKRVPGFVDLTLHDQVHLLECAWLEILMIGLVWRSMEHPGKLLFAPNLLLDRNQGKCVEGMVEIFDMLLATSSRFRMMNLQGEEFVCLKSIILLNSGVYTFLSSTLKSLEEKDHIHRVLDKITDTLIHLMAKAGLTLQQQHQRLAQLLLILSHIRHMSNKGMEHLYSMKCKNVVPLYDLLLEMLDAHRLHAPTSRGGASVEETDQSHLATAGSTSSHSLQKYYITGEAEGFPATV
As for `CC(=O)c1cccc(NC(=O)C2CCCN2S(=O)(=O)c2cccc3nsnc23)c1` (configuration not stated), the coactivator binding (% of control) was 87.3% (inactive). `CSc1ccc(-c2c(C#N)c(N)nc3c2c(C)nn3-c2ccccc2)cc1`: the coactivator binding (% of control) was 210% [fluorescence artefact?] (active). With `C/C(O)=C\c1nc(=O)c2c(C)cc(C)nc2n1-c1ccccc1`, the coactivator binding (% of control) was 297% [fluorescence artefact?] (active). As to `Cc1cc(C)c2c(n1)nn1c(N3CCN(c4cccc(Cl)c4)CC3)cc(C)nc21`, the coactivator binding (% of control) was 169% (inactive).

For the molecule `CC(=O)c1ccc(-n2nnnc2SCC(=O)N2CCN(C(=O)c3ccco3)CC2)cc1`, the coactivator binding (% of control) is 102% (inactive). With `CCCOc1ccc(N2C(=O)CC(N(CCc3ccc(S(N)(=O)=O)cc3)C(C)=O)C2=O)cc1` (configuration not stated), the coactivator binding (% of control) was 126% (inactive). As for `COc1ccc(-n2ncc3c(N4CCCc5ccccc54)ncnc32)cc1`, the figure is 97.2% (inactive); as for `Cc1ccc2cc(C#N)c(SCC(=O)NCC3CCCO3)nc2c1C` (configuration not stated), 240% [fluorescence artefact?] (active). Take `O=C(c1cc2c(s1)CCC2)N1CCN(c2ccccc2)CC1`: the coactivator binding (% of control) was 19.5% (inactive). Turning to `CCOc1ccc(NC(=O)CN(C)CC(=O)Nc2cccc(Cl)c2C)cc1OCC`, the coactivator binding (% of control) is 105% (inactive). For the molecule `CC(=O)Oc1ccc(NC(=O)CCC2CCCCC2)c(C(=O)O)c1`, the coactivator binding (% of control) was 105% (inactive). For `Cc1ccc(C)c(NC2=NCC(=O)N2c2ccc3c(c2)OCCO3)c1`, the coactivator binding (% of control) is 103% (inactive). `CCOc1ccc(-n2c(N)c(C(=O)NCC3CCCO3)sc2=S)cc1` (configuration not stated): the coactivator binding (% of control) is 99.2% (inactive). Regarding `Cc1cccc(-c2nc3c(c(SCC(=O)N4CCOCC4)n2)CCCC3)c1`, the coactivator binding (% of control) is 94.4% (inactive). With `COc1cc(Cl)c(C)cc1NC(=O)CSc1nnc(-c2cccnc2)n1Cc1ccco1`, the coactivator binding (% of control) was 90.9% (inactive). For the molecule `Cn1c(SCC(=O)N2CCCc3ccccc32)nc2ccccc2c1=O`, the coactivator binding (% of control) is 84.1% (inactive).

For the molecule `CCOc1cccc(NC(=O)Cn2nc(-c3ccc4c(c3)OCCO4)ccc2=O)c1`, the coactivator binding (% of control) is 214% (active).

As for `O=C(Cn1cnc2ccccc2c1=O)NCC1COc2ccccc2O1` (configuration not stated), the coactivator binding (% of control) is 104% (inactive). For `CCn1c(=O)cc(OCC(=O)NCCCN2CCN(c3cccc(Cl)c3)CC2)c2ccccc21`, the coactivator binding (% of control) was 107% (inactive). In the case of `O=S(=O)(NC1CCCCC1)c1ccc(F)c2ccccc12`, the coactivator binding (% of control) was 91.4% (inactive).

Consider `O=C(CO/N=C/c1ccccc1O)NNC(=O)c1ccccc1Cl`, for which the coactivator binding (% of control) was 102% (inactive). Next, `CC(C)N1C(=S)SC(C)(C)C1n1oc(=O)n(-c2ccc(Cl)c(Cl)c2)c1=O` (configuration not stated): 113% (inactive); `CCOc1cc(C2C(C(=O)OC)=CN(C3CCCC3)C=C2C(=O)OC)cc(Br)c1O`: 210% [fluorescence artefact?] (active). Consider `O=C(OC1CCCCC1=O)c1cccc(S(=O)(=O)NCc2ccccc2)c1` (configuration not stated), for which the coactivator binding (% of control) is 96.6% (inactive).

For the molecule `O=S(=O)(NCCNS(=O)(=O)c1ccccc1)c1ccccc1`, the coactivator binding (% of control) was 108% (inactive). With `CCOc1cccc(NC(=O)CC#N)c1`, the coactivator binding (% of control) was 101% (inactive).

On to `CCn1c(CNC(=O)c2ccccc2)nnc1SCC(=O)N1CCN(c2ccccc2)CC1`, for which the coactivator binding (% of control) is 106% (inactive). `CCSc1nnc(NC(=O)c2ccc(C)cc2)s1`: the coactivator binding (% of control) is 95.5% (inactive).

On to `Cc1nc2c(-c3ccc(F)cc3)c(C)nn2c(C)c1CCC(=O)NCc1ccco1`, for which the coactivator binding (% of control) was 96.1% (inactive). As for `O=C(Nc1nncs1)c1cccc(S(=O)(=O)N2CCCCC2)c1`, the coactivator binding (% of control) was 91.9% (inactive). `O=C(NCCCN1CCCCCC1)C1CC(=O)N(C2CCCC2)C1` (configuration not stated): the coactivator binding (% of control) was 688% [fluorescence artefact?] (active). `CC(C)C(c1nnnn1CCc1ccccc1)N1CCN(C(=O)c2ccco2)CC1` (configuration not stated): the coactivator binding (% of control) was 118% (inactive). Consider `CCn1c(SCC(=O)NCC2CCCO2)nc2cc(S(=O)(=O)N3CCCCC3)ccc21` (configuration not stated), for which the coactivator binding (% of control) is 88.2% (inactive). With `COc1ccccc1N1CC(O)=C(c2nc3ccccc3s2)C1=N`, the coactivator binding (% of control) is 87.9% (inactive).

Consider `COc1ccc(N2CCN(C(=O)CCc3nc(-c4ccc(C)cc4)no3)CC2)cc1`, for which the coactivator binding (% of control) was 106% (inactive).

With `CCCc1nc(NCc2ccc3c(c2)OCO3)c2nnn(Cc3ccccc3Cl)c2n1`, the coactivator binding (% of control) was 118% (inactive). Next, `CC1Cc2ccccc2N1C(=O)c1cc2sccc2n1Cc1ccccc1` (configuration not stated): 200% (inactive); `O=C(Nc1nc2cc3c(cc2s1)OCCO3)c1cccc(S(=O)(=O)N2CCOCC2)c1`: 122% (inactive). As to `O=c1c(-c2ccc3c(c2)OCCO3)c(C(F)(F)F)oc2cc(O)cc(O)c12`, the coactivator binding (% of control) was 346% [fluorescence artefact?] (active). As for `CC(=O)Nc1ccc(NC(=O)c2sc3nc4c(c(-c5ccc(C)cc5)c3c2N)CCC4)cc1`, the coactivator binding (% of control) was 1100% [fluorescence artefact?] (active). `CC(NC(=O)C1CCC(CNc2c(N3CCOCC3)c(=O)c2=O)CC1)c1ccccc1` (configuration not stated): the coactivator binding (% of control) is 98.1% (inactive).

Consider `CCOC(=O)C1=C(c2ccccc2)O/C(=C(/C(=O)OC)C(F)(F)F)S1`, for which the coactivator binding (% of control) was 360% [fluorescence artefact?] (active).

Regarding `CCn1c(Cc2ccccc2)nnc1SCC(=O)Nc1ccccc1`, the coactivator binding (% of control) is 122% (inactive).

Regarding `CCn1c(SCC(=O)Nc2cccc(F)c2)nnc1-c1cc2cc(Br)ccc2o1`, the coactivator binding (% of control) is 476% (active). `c1ccc(C(c2ccccc2)N2CCN(Cc3nnnn3C3CCCCC3)CC2)cc1`: the coactivator binding (% of control) was 209% [fluorescence artefact?] (active). As for `CCOc1ccc(S(=O)(=O)NCC2CCCO2)cc1` (configuration not stated), the coactivator binding (% of control) is 97.5% (inactive). With `CC1CCN(C(=O)c2cc3nc(C4CC4)cc(C(F)(F)F)n3n2)CC1`, the coactivator binding (% of control) was 93.5% (inactive).

As to `CCOc1cc2[nH]c(=S)n(Cc3ccc(C(=O)NCCOC)cc3)c(=O)c2cc1OCC`, the coactivator binding (% of control) was 163% (inactive). Turning to `COc1ccc(-c2nnc(SCC(=O)c3ccc4c(c3)OCCO4)o2)cc1`, the coactivator binding (% of control) is 335% [fluorescence artefact?] (active).

`Cc1cccc(-n2ncc3c(N4CCc5ccccc54)ncnc32)c1`: the coactivator binding (% of control) was 137% (inactive). Take `CC(Oc1ccc(Cl)cc1)C(=O)OCC(=O)Nc1ncc(Cl)cc1Cl` (configuration not stated): the coactivator binding (% of control) is 103% (inactive). Consider `COCCn1c(C)cc(C(=O)CSc2ncnc3sc4c(c23)CCC4)c1C`, for which the coactivator binding (% of control) was 409% [fluorescence artefact?] (active). `O=C(Nc1nc2ccc(S(=O)(=O)N3CCCC3)cc2s1)C1CCCO1` (configuration not stated): the coactivator binding (% of control) was 103% (inactive).

For the molecule `OC(COc1ccc2ccccc2c1)Cn1cncn1` (configuration not stated), the coactivator binding (% of control) was 100% (inactive).

In the case of `CCCCC(C(=O)OCC(=O)c1ccc(OC)cc1)N1C(=O)c2ccccc2C1=O` (configuration not stated), the coactivator binding (% of control) is 97.8% (inactive). Regarding `O=C1/C(=C/c2cccs2)CCc2ccccc21`, the coactivator binding (% of control) was 66.3% (inactive).

Consider `COc1ccc(S(=O)(=O)N2CCOCC2)cc1C(=O)Nc1nc2ccccc2s1`, for which the coactivator binding (% of control) was 206% [fluorescence artefact?] (active). `COCCNC(=O)COc1ccccc1C`: the coactivator binding (% of control) is 118% (inactive). Regarding `CC1CCC(NC(=O)c2ccc(N3CCCC3=O)cc2)CC1` (configuration not stated), the coactivator binding (% of control) was 143% (inactive).

As for `Cc1cccc(OCCCC(=O)Nc2ccc(S(=O)(=O)N3CCCC3)cc2)c1`, the coactivator binding (% of control) is 94.6% (inactive).

For the molecule `Cc1ccc(C)c(N2C(=O)CS/C2=N\NC(=O)c2ccccc2Cl)c1`, the coactivator binding (% of control) is 102% (inactive).

`COCCn1c(=S)[nH]c2cc(C(=O)NCCc3ccc(OC)c(OC)c3)ccc2c1=O`: the coactivator binding (% of control) was 179% (inactive). Regarding `CC(=O)Nc1ccc(S(=O)(=O)NCCc2ccccc2)cc1`, the coactivator binding (% of control) was 98.9% (inactive).

Take `COc1ccc(N2CCN(Cc3ccc(Br)s3)CC2)cc1`: the coactivator binding (% of control) was 108% (inactive). Consider `CCN(CC)C(=O)CSc1ncnc2c1cnn2-c1ccccc1`, for which the coactivator binding (% of control) is 117% (inactive).

For the molecule `COc1ccc(N(CC(=O)NC2CCCCC2)C(=O)CNC(=O)c2ccco2)c(OC)c1`, the coactivator binding (% of control) was 113% (inactive). As for `COc1cc(OC)c(NC(=O)c2ccc(Br)o2)cc1Cl`, the coactivator binding (% of control) was 112% (inactive). As to `Nn1c(Cc2cccc3ccccc23)nnc1SCC(=O)N1CC(=O)Nc2ccccc21`, the coactivator binding (% of control) is 63.7% (inactive).

On to `CCN1C(=O)/C(=C\N2CCN(c3ccccc3)CC2)SC1=S`, for which the coactivator binding (% of control) was 289% (active).

As for `CCOC(=O)NC(C(F)(F)F)(C(F)(F)F)P(=O)(c1ccccc1)c1ccccc1`, the coactivator binding (% of control) was 95.9% (inactive). On to `Cc1ccc(S(=O)(=O)Oc2ccc(/C=N/NC(=O)c3c(Cl)cnn3C)cc2)cc1`, for which the coactivator binding (% of control) is 106% (inactive).

For the molecule `COc1ccc(NC(=O)CC2COc3ccccc3O2)c(OC)c1` (configuration not stated), the coactivator binding (% of control) was 104% (inactive). As for `CCOC(=O)c1cnc(-n2nc(C)cc2C)nc1Nc1cccc(C(C)=O)c1`, the figure is 868% [fluorescence artefact?] (active); as for `CC1(C)CC(=O)C=C(N2CCCC2)C1`, 101% (inactive). As for `CC(=NCc1ccco1)c1c(C(F)(F)F)[nH]n(-c2nc3ccccc3s2)c1=O`, the figure is 109% (inactive); as for `CCN(CC(=O)Nc1ccccc1OC)C(=O)Cn1cnc2ccccc2c1=O`, 97.9% (inactive). For `CCCC1(C(=O)OCC)NC(c2ccc(N(C)C)cc2)C2C(=O)N(c3ccc4c(c3)OCCO4)C(=O)C21` (configuration not stated), the coactivator binding (% of control) is 117% (inactive).

Source of the values: PubChem BioAssay AID639 (Emory University Molecular Libraries Screening Center, 2007).
